# TRHR enhancer – allosteric enhancers of human TRH receptor | P34981 | TRHR cells, fluo-8 calcium fluorescence, EC20 TRH enhancement | enhancement, % at 2 µM | hit rate 0.66% among 360,000; in the data active means enhancement above about 30%; further: 0% is about no effect
# Target sequence (P34981 whole entry, looked up): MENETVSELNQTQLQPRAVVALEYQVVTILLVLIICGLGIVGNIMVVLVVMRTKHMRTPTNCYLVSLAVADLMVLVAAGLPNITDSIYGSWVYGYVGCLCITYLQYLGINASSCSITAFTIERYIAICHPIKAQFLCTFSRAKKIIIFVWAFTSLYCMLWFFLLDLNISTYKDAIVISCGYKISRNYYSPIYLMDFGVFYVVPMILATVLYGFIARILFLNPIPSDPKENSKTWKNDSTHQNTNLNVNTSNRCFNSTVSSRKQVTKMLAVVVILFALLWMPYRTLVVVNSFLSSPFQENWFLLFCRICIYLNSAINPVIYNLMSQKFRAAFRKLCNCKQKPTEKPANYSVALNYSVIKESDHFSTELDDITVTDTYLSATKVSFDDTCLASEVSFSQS
#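 TRHR-expressing cells loaded with fluo-8 calcium dye were read kinetically (ex 480/em 530) during compound addition, then stimulated with an EC20 of TRH (10 nM final). Enhancement of the Gq-mediated intracellular calcium response was scored.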
# D1 antagonist – human D1 dopamine receptor antagonism | P21728 | HEK293 TREx D1 cells, calcium flux, dopamine EC80; active compounds read low | activity change, negative = inhibition, % at 10 µM | hit rate 3.2% among 360,000 | AID 504652; in the data active means activity change below about -30%; further: on the % scale 0 is the no-effect control and ±100 the full control effect
#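 Antagonism measured as reduced calcium response to an EC80 dopamine addition following 180 s compound pre-read; cells were inducible HEK293 Trex D1 plated overnight at 30 C, read kinetically at 1 cycle/sec.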
# D1 potentiator – enhances dopamine response at the human D1 receptor. hit rate 0.036% among 360,000. AID 504651. potentiation, % at 10 µM. HEK293 TREx D1 cells, calcium flux, dopamine EC20 potentiation. P21728; in the data active means potentiation above about 30%; further: 0% is about no effect
# TRHR agonist – agonists of human TRH receptor. P34981. TRHR cells, calcium flux fluo-8, FDSS agonist mode. activation, % at 2 µM. hit rate 0.18% among 360,000. AID 493084; further: 0% is about no effect
#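 TRHR-expressing cells loaded with fluo-8 calcium dye; 23 nL library compound pin-transferred, kinetic FDSS fluorescence (Ex 480/Em 530) recorded about 180 s for agonist-induced calcium release, before a 10 nM TRH EC20 addition for potentiator mode.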
# D1 ag – activates the human D1 dopamine receptor. AID 504660. HEK293 T-REx D1 cells, calcium flux, agonist mode. P21728. activation, % at 2 µM. hit rate 1% among 360,000; further: 0% is about no effect
#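 Agonism was scored from calcium flux recorded over 180 s (1 read/s) after pintool compound addition, following a 10-cycle baseline. Cells were inducible force-coupled HEK293 TREx D1, plated overnight at 30 C and loaded with no-wash calcium dye.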
# * marks the source's active call; other numbers are inactive results; / = no result shown. Shown are actives, neighbours in structure and some others; about 4.7% of the full set was active somewhere. Unless noted, no stated cut-off is given here; in the data, active means activation above about 30%; inactive means the rest.
SMILES,TRHR enhancer,D1 antagonist,D1 potentiator,TRHR agonist,D1 ag
O=C1CC(c2nc3ccccc3[nH]2)CN1c1ccccc1 (stereo unspecified),31.2*,-0.5,-2.8,-0.8,1.8
Cc1ccc(Sc2ccc(N3CCC(C(=O)Nc4cc(C)cc(C)c4)CC3)nn2)cc1,11.6,-47.5*,6.3,0.2,-0.6
O=C(O)CC1SC(=Nc2ccc(O)cc2)NC1=O (stereo unspecified),2.4,-31.1*,0.3,-0.2,2.7
Fc1ccccc1-c1cc2ccccc2cn1,5.7,/,1.9,-0.5,-3.8
CSc1ccc(C2NC(=O)c3c(sc4c3CCN(C)C4)N2)cc1 (stereo unspecified),-0.2,7.3,/,-1.0,33.9*
COc1ccccc1NC(=O)Cc1c(C(=O)O)[nH]c2ccc(Cl)cc12,-0.1,-21.6,-0.3,0.0,30.9*
CN(Cc1ccccc1)C(=S)NC(=O)c1cccs1,43.6*,-21.9,-2.2,0.0,6.6
O=C1NC2(CCCCC2)C(=O)N1CCS(=O)(=O)Oc1ccccc1,38.2*,-2.9,0.0,0.0,0.0
O=C(N/N=C/c1c[nH]c2ccccc12)c1ccc([N+](=O)[O-])cc1Cl,-11.9,-47.8*,-13.1,3.1,6.2
CCCNC(=O)CCSc1nc(-c2ccc3c(c2)OCO3)cc(C(F)(F)F)n1,1.4,-9.9,-3.9,-1.3,3.2
Nc1c(C(=O)Nc2ccccc2Cl)c2ccccn2c1C(=O)c1ccccc1,4.4,0.8,-2.3,0.7,-1.7
COc1ccccc1C(CC(=O)c1ccccc1)CC(=O)c1ccccc1,-7.9,-29.6,-1.7,2.0,30.1*
COc1ccc(-c2noc(N3CCC(C(=O)Nc4ccccc4OC)CC3)n2)cc1,0.5,-34.1*,-4.0,-0.2,7.6
CC(Oc1ccc2ccccc2c1)C(=O)NNC(=O)Nc1ccccc1 (stereo unspecified),-0.9,-37.1*,5.5,-0.1,1.1
Cn1c(-c2ccc(Cl)cc2)cnc1NCc1cc2c(cc1[N+](=O)[O-])OCO2,-5.1,-14.5,-4.0,-0.7,1.9
CCC1CN(C(=O)N2CCC(C(=O)N3CCN(c4cc(C)ccc4C)CC3)CC2)c2ccccc2O1 (stereo unspecified),-2.6,-2.7,-1.7,0.8,1.5
O=C(NNc1ccccn1)c1ccccc1CC[N+](=O)[O-],-8.9,-44.1*,-10.0,0.3,2.4
CCOc1ncccc1C(=O)OCC(=O)NCCc1ccccc1,30.9*,-0.3,0.0,0.0,0.8
C=CCOc1cccc(C2/C(=C(\O)c3ccc(F)cc3)C(=O)C(=O)N2CCN(C)C)c1 (stereo unspecified),-2.9,-52.7*,-5.2,-0.3,-0.5
CC(C)Cc1[nH]c(=O)c(C#N)c2c1COC(C)(C)C2,0.1,-32.7*,-4.7,0.4,0.9
C=CCn1c(SCC(=O)O)nc2sc(CC)cc2c1=O,-3.0,-2.8,-3.0,-0.8,2.9
O=C(CCn1c(=O)[nH]c2ccsc2c1=O)N1CCN(c2ccc([N+](=O)[O-])cc2)CC1,36.2*,-2.0,5.3,0.1,3.8
CCOc1ccc(N(CC(=O)Nc2ccccc2CC)S(=O)(=O)c2c(C)[nH]c(=O)[nH]c2=O)cc1,7.5,5.8,-1.3,-0.1,-0.3
O=C(CSc1nnc2[nH]c(=O)cc(-c3ccccc3)n12)Nc1ccc(OC(F)(F)F)cc1,1.2,/,-1.1,0.0,1.1
CCCOc1ccc(N2C(=O)CC(N3CCC(O)(c4cccc(C(F)(F)F)c4)CC3)C2=O)cc1 (stereo unspecified),-1.3,-32.4*,0.7,0.0,2.3
SMILES,TRHR enhancer,D1 antagonist,D1 potentiator,TRHR agonist,D1 ag
CCOC(=O)c1ccc(Oc2nc(NC)nc(SC)n2)cc1,-1.1,-34.2*,-7.2,-0.9,11.6
COc1cccc(-c2nc3c(c(=O)[nH]c(=O)n3Cc3ccccc3)n2CCO)c1OC(F)F,7.5,-43.2*,-3.2,-1.0,5.4
Cc1cccc(-c2nc(CSCC(=O)NCCc3ccc(Cl)cc3)c(C)o2)c1,-3.1,1.4,3.2,0.7,5.1
COc1ccc(/C=C/C(=O)NCc2cccnc2)cc1,-5.4,-40.3*,-5.7,-0.7,-1.2
O=C(NN1C(=O)/C(=C/c2ccc(O)cc2)SC1=S)c1ccccc1O,8.2,-26.6,-1.8,-1.6,67.3*
CC(C)(C)n1cnnc1Sc1ncccc1[N+](=O)[O-],2.8,-31.8*,11.0,0.6,2.8
Cc1ccc(NC(=O)COC(=O)c2ccc(S(=O)(=O)N3CCCCC3)cc2)cc1,-3.7,1.9,-13.4,0.4,3.0
Cc1ccccc1CN1c2ccccc2-c2nc(SCC(=O)c3ccccc3)ncc2S1(=O)=O,0.1,-37.9*,1.9,0.4,1.9
O=C(Nc1ccc(Oc2cccnc2)cc1)C1CCCCN1Cc1ccc(CO)o1 (stereo unspecified),5.2,0.6,0.8,0.2,2.2
CCOc1ccc(C(C)=O)cc1COC(=O)c1ccc2c(c1)NC(=O)CS2,-6.1,-2.1,-0.7,-0.1,3.2
COc1cccc(C(=O)NCCSc2c(C)[nH]c3ccccc23)c1OC,-11.2,-37.9*,-13.1,0.7,16.4
CC(=O)Nc1ccc(S(=O)(=O)N2CCN(S(=O)(=O)c3ccc(NC(C)=O)cc3)CC2)cc1,5.2,0.9,-0.8,0.4,0.3
COC(=O)c1ccc(Cn2c(SCc3cccc(C)c3)nc3ccncc32)cc1,-2.0,-32.5*,2.0,-0.3,52.1*
Cc1ccc(S(=O)(=O)CCC(=O)OCC(=O)N(Cc2ccccc2)C(C)C)cc1,-11.2,3.0,-2.5,-0.4,0.0
O=C(CN1C(=O)COc2ccc(S(=O)(=O)N3CCOCC3)cc21)N1CCN(c2cccc(C(F)(F)F)c2)CC1,-1.8,-0.1,5.2,-0.4,0.7
CCSc1nnc(-c2sc3nnc(-c4ccccc4)c(-c4ccccc4)c3c2N)o1,6.1,-0.8,2.6,64.2*,108.6*
CC1(NC(=S)N(CCO)CCO)CCS(=O)(=O)C1 (stereo unspecified),0.6,12.0,-6.3,2.3,5.1
COc1ccc(C(=O)NCCc2nc3ccccc3[nH]2)cc1,3.1,-1.7,-0.1,-0.9,2.3
CCCN(C(=O)Cn1ncc2c([nH]c3ccccc32)c1=O)c1ccc(F)cc1,-8.7,4.5,6.9,0.3,-0.4
CCc1ccc(S(=O)(=O)Nc2ccccn2)cc1,1.4,-11.6,-2.8,-0.4,3.6
Cc1ccc(-n2ncc(C(=O)N3CCN(c4cc(Cl)ccc4C)CC3)c2C2CCN(C(=O)OC(C)(C)C)CC2)cc1,9.4,-10.8,-8.3,-1.9,2.6
COc1ccccc1NC(=S)NNC(=O)c1ccccc1Br,10.9,-79.8*,-8.9,-0.5,0.7
COc1ccc(N2C3=[N+](CC2(C)O)c2ccccc2CC3)cc1 (stereo unspecified),-2.7,-89.0*,-2.4,0.3,2.8
Cc1ccc(CSc2ncc(Cl)c(C(=O)Oc3ccc(F)cc3)n2)cc1,-0.7,-2.3,0.8,0.4,2.1
COc1ccc(CNC(=O)CN(c2ccccc2OC)S(=O)(=O)c2ccc(C)cc2)cc1,-0.5,-32.1*,0.4,0.3,43.7*
CC[N+](CC)(CC)CC(=O)Nc1ccc(SC(F)F)cc1,0.1,9.2,0.2,-1.3,0.4
CC(=O)N1CCCc2cc(S(=O)(=O)N3CCCC(C(=O)N4CCN(c5ccccc5F)CC4)C3)ccc21 (stereo unspecified),1.3,-38.8*,-3.6,0.1,3.3
